Laboratory results published in PubChem BioAssay AID1903 (Southern Research Specialized Biocontainment Screening …, 2009).
The campaign covered roughly 310,000 compounds. About 1,200 (0.39%) were called active. The rule behind the calls is not given here. The list is a sample of the results. Potency and affinity values are given separately.

target: Large T antigen (Simian virus 40) (UniProt P03070); assay: SV40 large T antigen inhibitors, biochemical (AID 1903); settings: SV40 large T antigen ATPase/helicase inhibition assay; at 20 µM; hits give high values
Sequence (P03070 whole entry, looked up): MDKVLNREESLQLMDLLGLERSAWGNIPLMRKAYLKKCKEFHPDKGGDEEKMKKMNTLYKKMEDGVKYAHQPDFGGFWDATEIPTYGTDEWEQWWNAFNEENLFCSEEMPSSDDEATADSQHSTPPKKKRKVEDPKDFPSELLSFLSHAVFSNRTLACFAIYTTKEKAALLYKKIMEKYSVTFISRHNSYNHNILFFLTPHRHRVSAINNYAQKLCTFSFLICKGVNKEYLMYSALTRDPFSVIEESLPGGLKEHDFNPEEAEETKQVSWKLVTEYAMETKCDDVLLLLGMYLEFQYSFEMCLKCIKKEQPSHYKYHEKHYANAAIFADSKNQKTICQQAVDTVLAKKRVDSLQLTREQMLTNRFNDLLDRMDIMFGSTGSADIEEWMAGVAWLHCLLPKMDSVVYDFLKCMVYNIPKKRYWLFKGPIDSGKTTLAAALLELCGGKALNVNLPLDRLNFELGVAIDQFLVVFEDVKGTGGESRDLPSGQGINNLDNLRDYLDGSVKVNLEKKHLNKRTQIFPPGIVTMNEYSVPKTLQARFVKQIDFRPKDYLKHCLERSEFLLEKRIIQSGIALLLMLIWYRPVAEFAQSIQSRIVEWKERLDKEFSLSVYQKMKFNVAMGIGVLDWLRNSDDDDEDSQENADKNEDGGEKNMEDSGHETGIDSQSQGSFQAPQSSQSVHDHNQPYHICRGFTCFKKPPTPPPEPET

inhibition, inactive:
COCCNC(=O)CN1CCC(NC(=O)Nc2ccc(C(F)(F)F)cc2)CC1 27.4%
Cc1cc(C)nc(NNC2=CC(=[N+]3CCCCC3)CC(C)(C)C2)n1 3.95%
CNC(=O)COC(=O)CNC(=O)c1cc(Cl)cc([N+](=O)[O-])c1 6.1%
C=CCn1c(SCc2cccc(OC)c2)nnc1-c1ccncc1 5.97%
CCc1ccc(C2CC(c3ccc(Cl)cc3)=NNC2=O)cc1 (centres undefined) -1.48%
O=c1c2ccccc2c(C=Nc2ccccc2O)c(O)n1-c1nccs1 15.8%
Cc1ccnc(N2C3CCC2CC(O)(c2ccccc2)C3)n1 (centres undefined) 2.55%
COc1ccccc1N1CCN(c2nccc(C)n2)CC1 11.9%
O=C1CCCN1c1nccs1 4.21%
O=C(NCCc1c[nH]c2ccccc12)C1CCN(S(=O)(=O)c2ccccc2F)CC1 10.5%
COc1ccc(S(=O)(=O)Cc2ccc(C(=O)NCc3ccccc3)o2)cc1 7.39%
Cc1c([N+](=O)[O-])cc(S(=O)(=O)Nc2ccncc2)cc1[N+](=O)[O-] 1.66%
COc1ccc(/C=C/CN2CCN(Cc3ccc(F)cc3)C(CCO)C2)cc1 (centres undefined) 10.1%
O=C1S/C(=C\C=C\c2ccco2)C(=O)N1c1ccccc1 20.3%
O=C1/C(=C\c2ccco2)SC(=S)N1c1ccccc1 21.4%
Nc1ccc2c3c(cccc13)C(=O)N(c1ccccc1)C2=O 6.29%
O=C1N/C(=C/c2ccc(N3CCCC3)cc2)C(=O)N1c1ccccc1 1.12%
COC(=O)C1=C(C)N(c2ccc(C)c(C)c2)/C(=C/c2ccco2)C1=O 13.5%
CCOC(=O)C1=C(C)N(c2ccc(C)c(C)c2)C(=O)/C1=C\c1ccco1 7.58%
O=C1NC(=S)N/C1=C/C=C/c1ccccc1 -22.6%
O=C1NC(=O)N(c2ccccc2)C1=O 28.5%
O=C(OCc1ccccc1)N1CCOCCN(C(=O)OCc2ccccc2)CCOCC1 0.08%
c1ccc(N2CCN(c3nc(-c4cccs4)nc4ccccc34)CC2)cc1 17.6%
COC(=O)c1cccc(C(=O)N2CCCC(C(=O)c3ccccc3OC)C2)c1 (centres undefined) 2.9%
Cc1ccccc1CCNC(=O)Cn1ccc2cc(S(=O)(=O)N3CCCC3)ccc21 11.1%
CCN(Cc1ccccc1)C(=O)CCS(=O)(=O)c1ccc2c(c1)NC(=O)CO2 6.63%
COc1cccc(/C=N/NC(=O)CCn2nnc3ccccc32)c1 9.43%
COc1ccc(Cn2nnc3ccccc32)cc1 0.77%
COc1ccc(/C=N/NC(=O)CCn2nnc3ccccc32)cc1 3.72%
CN(C)c1ccc(/C=N/NC(=O)Cn2nnc3ccccc32)cc1 14.7%
COc1cccc(/C=N/NC(=O)C(C)n2nnc3ccccc32)c1 (centres undefined) 23.4%
COc1cc(Cn2nnc3ccccc32)cc(Br)c1O 29.6%
COc1ccc(/C=N/NC(=O)C(C)n2nnc3ccccc32)cc1OC (centres undefined) -3.35%
COc1cccc(/C=N\NC(=O)Cn2nnc3ccccc32)c1O 34.8%
